# Hits are enriched below; roughly 2.2% of the tested compounds scored in any of these assays.
# LGR2 inh = inhibitors of bursicon-induced Drosophila LGR2 receptor cAMP signaling; 0.35% of 380,000 active; inhibition, % at 9.99 µM; HEK293 LGR2, CRE-luciferase, bursicon-stimulated, 4 h;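 active = drop in luminescence signal, shown as inhibition above about 50% in the replicate tests, limit read from the data, passing the limit was not always enough; inconclusive = probably only some replicates passing the limit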;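 also: agonist challenge used bursicon conditioned medium at about half maximal strength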
# PAX8 inh HTS = lowers PAX8-driven luciferase in RMG-I cells; 1.2% of 360,000 active; RMG-I TPO-luciferase reporter, SteadyGlo, 24 h; AID 652154; inhibition, % at 12.6 µM;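 active = mean replicate inhibition at least 60% with every replicate also reaching 60%; inconclusive = only one of the two criteria is met; inactive = mean below 60% and not all replicates reaching 60%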;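 also: luciferase light reporting Pax8 driven TPO promoter activity; plate controls were median of neutral control wells for no effect and mitoxantrone controls for full effect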
# EBV LMP1 NFkB = Epstein-Barr LMP1 NF-kappaB reporter inhibition | AID 504558 | 0.69% of 350,000 active | LMP1-induced NF-kappaB luciferase reporter cells, luminescence | inhibition, % at 12.5 µM; in the data active = inhibition above about 41%; inconclusive = no clear call, values can overlap the other calls;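 also: 0% = neutral control wells and 100% = reference inhibitor control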
# TRPM1 prom inh = MITF TRPM1 promoter inhibition in SK-MEL-5 cells; SK-MEL-5 TRPM1 promoter luciferase, 24 h; 0.83% of 330,000 active; AID 488899; inhibition, % at 12.5 µM;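 active = mean inhibition across replicates of 60% or more, whatever share of single replicates reaches that level; inconclusive = some that reach 60%, reason not given; inactive = mean inhibition across replicates below 60%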
# Shn3 inh set2 = Schnurri-3 reporter inhibition in Clone20 osteoblasts. inhibition, % at 12.5 µM. Clone20 osteoblast Shn3 3'UTR firefly luciferase, 24 h. 0.52% of 360,000 active. AID 588674;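 active = mean inhibition of at least 75% with every replicate also reaching 75%; inconclusive = mean inhibition at least 75% but some replicate below; inactive = mean inhibition below 75%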;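 also: 0% = median of neutral control wells and 100% = pilot-screen positive control compound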
# EWS-Fli block = inhibitors of EWS/Fli oncoprotein transcriptional activity. A673 NR0B1-luciferase reporter, viability-normalised. inhibition, % at 12.6 µM. 0.67% of 350,000 active;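 active = mean inhibition of at least 50% after viability correction, with every replicate also passing that limit; inconclusive = mean reaches 50% but only one of two replicates passes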;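 also: firefly luciferase signal divided by Alamar Blue viability fluorescence both relative to DMSO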
# Starred values were filed as active, the others as inactive; ? = inconclusive; nt = no result shown.
SMILES,LGR2 inh,PAX8 inh HTS,EBV LMP1 NFkB,TRPM1 prom inh,Shn3 inh set2,EWS-Fli block
COc1ccc(Br)cc1/C=C/C(=O)c1ccc(NC(C)=O)cc1,95*,105*,4,82*,97*,?
N#C[C@H]1[C@@H](c2ccc(C#Cc3ccccc3F)cc2)[C@@H](CO)N1C(=O)C1CCCCC1,-2,82*,nt,nt,nt,12
CCN(CC)CCNC1=NCCn2c1cc1cc(OC)ccc12,nt,-3,-18,-8,-21,nt
O=C(Nc1cccc(F)c1)c1cc(S(=O)(=O)NCCC2=CCCCC2)ccc1F,15,22,23,18,89*,nt
C[C@H]1CN([C@@H](C)CO)C(=O)Cc2cc(NC(=O)CCCN(C)C)ccc2O[C@@H]1CN(C)C(=O)NC1CCCCC1,3,-17,nt,nt,nt,2
COc1cc(NC(=O)c2cc3ccccc3cc2O)c(OC)cc1Cl,35,72*,9,29,43,-10
COc1ccc(NC(=O)c2ccccn2)cc1,nt,nt,52*,7,23,nt
CCCNC(=O)C[C@H]1CC[C@H]2[C@H](COc3ccc(NC(=O)c4cccc(C(F)(F)F)c4)cc3C(=O)N2C)O1,4,-1,nt,nt,nt,3
CC(=O)NC(c1cccs1)c1cc(F)c2cccnc2c1O (stereo unspecified),14,30,53*,44,84,13
CCn1c(SCC(=O)Nc2nc3ccc(OC)cc3s2)nc2c1c(=O)n(C)c(=O)n2C,54*,nt,18,-3,72,nt
COc1cccc(NC(=O)C[C@H]2CC[C@H]3[C@H](COc4ccc(NC(=O)C5CCOCC5)cc4C(=O)N3C)O2)c1,11,4,nt,nt,nt,-7
COc1cccc(-c2nc(NC3CCCC3)c3ccccc3n2)c1O,-6,8,2,14,86*,12
COc1ccc(N/N=C(\C#N)C(=N)SCc2ccccc2)cc1,67*,10,35,26,-37,-9
OC1CCC2CN3CCc4c([nH]c5ccccc45)C3CC2C1 (stereo unspecified),nt,nt,nt,nt,-14,-15
CCC(=O)N(C)C[C@H]1Oc2ncc(C#Cc3ccccc3)cc2C(=O)N([C@H](C)CO)C[C@@H]1C,15,nt,nt,nt,nt,-1
CC(=O)NC(c1ccc(Cl)cc1Cl)c1ccc2cccnc2c1O (stereo unspecified),43,83*,69*,52,89*,47
COc1ccc(C(=O)/C(C#N)=N/Nc2cccc([N+](=O)[O-])c2)cc1,-18,31,15,12,9,62*
O=C(Nc1ccccc1F)N1CC(=O)N2[C@H](CO)[C@H](c3ccc(C#Cc4ccc(F)cc4)cc3)[C@H]2C1,12,nt,nt,nt,nt,nt
C[C@H](CO)N1C[C@H](C)[C@@H](CN(C)CC2CCCC2)Oc2ncc(C#Cc3ccccn3)cc2C1=O,7,8,nt,nt,nt,-1
CCC(=O)N[C@H]1C=C[C@H](CC(=O)NCC2CC2)O[C@H]1CO,4,-15,nt,nt,nt,-35
CC(C)c1cc(NC(=O)c2ccccc2)cc(C(C)C)c1O,18,7,59*,-1,23,6
O=C(Nc1ccccc1)c1cc(C2CCCN(C(=O)C3CC3)C2)on1 (stereo unspecified),84*,-5,nt,nt,17,50
Cc1ccc(Cl)cc1NC(=O)COC(=O)c1ccccc1O,4,10,4,1,-14,-18
Oc1ccc2c(c1)oc1cc(O)ccc12,nt,nt,-34,1,6,nt
COc1ccc(/C=C/C(=O)c2cc(F)ccc2OC(=O)c2ccccc2C)cc1OC,32,91*,-12,49,9,?
O=c1[nH]cnc2c1ncn2[C@@H]1O[C@H](CO)[C@@H](O)[C@H]1O,-8,-10,80*,9,-7,-8
CC(=O)Nc1nc(C)c(-c2csc(Nc3cccc(C(C)=O)c3)n2)s1,-2,13,27,65*,86*,-2
